ELG1 genotoxic: genotoxicity induction in ELG1-luciferase HEK293T cells | HEK293T ELG1-luciferase reporter, luminescence, 16 h | Potency, µM (series often up to 46 µM), for inactives: top-dose activity change, positive = activation, usual class: activators | 1.3% of 330,000 active; note: % of control where 0% means no effect; nearly all actives have a fitted effect of over 60% in size
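Quantitative HTS format in 1536-well plates. HEK293T ELG1-luciferase reporter cells receive test compound and are incubated 16 hr at 37 °C, 5% CO2; ONE-Glo added, 30 min room temperature, then luminescence read.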
Rab9 prom act: activates the Rab9 promoter; Huh7 Rab9 promoter-luciferase reporter, luminescence, 24 h; Potency, µM (series often up to 9.22 µM), for inactives: top-dose activation, negative = inhibition, hits mostly activators; 2.8% of 320,000 active; note: % of control where 0% means no effect; nearly all actives have a fitted effect of over 60% in size
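Stable Rab9-luc Huh7, 1500 cells/well, 2 h settle; cmpd in DMSO, 24 h, 37 °C/5% CO2; luciferase reagent 10 min RT; luminescence.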
NPC1 prom act: activators of NPC1 promoter. Huh7 NPC1 promoter luciferase reporter, 24 h. Potency, µM (doses to about 9.22 µM), without a hit: at the highest dose activation, actives largely listed as activators. 2.4% of 320,000 active; note: % of control where 0% means no effect; nearly all actives have a fitted effect of over 60% in size
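Stably transfected Huh7 (NPC1 promoter→luciferase), 1500 cells/well in Opti-MEM + 10% FBS, 2 h settle, then compound 24 h at 37 °C. Luminescence after 10 min with Amplite reagent.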
FLuc modulator: counter-screen for miR-21 project: firefly luciferase inhibitors or activators | purified FLuc, Km substrates, luminescence inhibition | P08659 | 6.9% of 360,000 active | Potency, µM (titrated, usually from 57.5 µM), for the others: top-dose activity change, negative = inhibition, usual class: inhibitors | AID 588342;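 note: plate controls were vehicle for no effect and reference inhibitor for full effect; nearly all actives have a fitted effect of over 55% in size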
Target sequence (P08659 whole entry, looked up): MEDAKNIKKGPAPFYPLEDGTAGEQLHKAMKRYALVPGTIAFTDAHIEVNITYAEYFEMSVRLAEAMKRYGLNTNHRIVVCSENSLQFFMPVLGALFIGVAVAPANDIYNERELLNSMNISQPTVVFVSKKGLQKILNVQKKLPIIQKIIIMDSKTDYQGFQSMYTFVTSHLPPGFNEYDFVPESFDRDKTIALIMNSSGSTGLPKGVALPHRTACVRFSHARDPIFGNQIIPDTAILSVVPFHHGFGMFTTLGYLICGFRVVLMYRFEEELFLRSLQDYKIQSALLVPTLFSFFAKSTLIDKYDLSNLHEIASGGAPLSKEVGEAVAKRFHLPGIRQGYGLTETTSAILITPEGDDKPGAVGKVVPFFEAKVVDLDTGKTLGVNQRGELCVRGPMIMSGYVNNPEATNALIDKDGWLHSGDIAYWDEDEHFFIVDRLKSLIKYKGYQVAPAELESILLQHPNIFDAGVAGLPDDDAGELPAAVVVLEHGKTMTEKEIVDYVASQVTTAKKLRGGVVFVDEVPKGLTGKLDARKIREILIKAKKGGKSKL
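Purified P. pyralis luciferase (10nM final) with 10uM D-luciferin and 10uM ATP (Km levels) in 50mM Tris acetate pH 7.5, 10mM Mg acetate, 0.01% Tween-20, 0.05% BSA; qHTS 6-point titration, ~60 µM downward; luminescence read.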
SMN2 splice up: SMN2 splice variant enhancement; AID 1458; 2.8% of 210,000 active; HEK293 SMN2-luciferase splicing reporter, luminescence, 30-36 h; Potency, µM (top dose mostly 46.1 µM), for the others: top-dose activity change, positive = activation, usual class: activators; note: % of control where 0% means no effect; nearly all actives have a fitted effect of over 55% in size
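HEK293 cells carry an SMN2 minigene-luciferase reporter in which exon 7 inclusion puts luciferase in frame. Cells were seeded at 2000 cells/well, attached for 10-12 hours, then exposed to compounds for 30-36 hours at 37C before ONE-Glo luminescence.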
The depositor's hits bear a star; ? = inconclusive; . = no result given; [ ] = dose if it differs, or a comment. Shown are actives, neighbours in structure and some others; about 7.4% of the full set was active somewhere. Calls come from the whole dose curve; as a rule, active = well fitted curve in the direction sought with a large enough effect; inconclusive = small, poorly fitted or top-dose-only effect, or another doubt; inactive = no such curve, though single readings can be large; an effect the other way counts as inactive or inconclusive. Potency is the fitted concentration of half-maximal effect.

SMILES	ELG1 genotoxic	Rab9 prom act	NPC1 prom act	FLuc modulator	SMN2 splice up
COc1ccccc1NS(=O)(=O)c1cccc(C(=O)N/N=C/c2ccc3c(c2)OCCO3)c1	3.5%	1.5%	-1.4%	10.7µM*	22.7%
O=C(Nc1ccc(Cl)cc1)C1=Cc2ccccc2OC1	1.46µM*	0.562µM*	3.16µM*	1.9µM*	22.4µM*
Cc1ccc(NC(=O)CN2C(=O)S/C(=C/c3ccc(-c4cc(C(=O)O)ccc4C)o3)C2=O)cc1C	0.9%	-0.6%	-0.6%	?	-10.8%
c1ccc(Oc2cc(-c3ccccc3)nc(-c3ccccc3)n2)cc1	-0.9%	2.2%	-5.7%	-4.3%	-14.0%
Cc1ccc(-c2cc(-c3ccccc3)no2)cc1	?	0.316µM*	0.631µM*	0.301µM*	.
Oc1cc2c(cc1O)C(c1ccccc1)CNCC2 (stereo unspecified)	.	1.4%[46.1 µM]	0.3%[46.1 µM]	.	8.9%
CC1CN(CC(O)COCc2ccc3c(c2)OCO3)CC(C)O1 (stereo unspecified)	-3.7%	1.3%	2.7%	0.4%	-18.0%
O=C(c1ccc(OC2CCN(CCO)CC2)cc1)N1CCCC1	2.7%	-5.0%	-3.0%	6.0%	.
COc1cc(C(=O)CSc2nccn2C)cc(OC)c1OC	11.0%	7.8%	-0.4%	-1.1%	.
Cc1cccc(C(=O)Nc2ccc(C(=O)N/N=C/c3ccc4c(c3)OCO4)cc2)c1	7.7%	-4.7%	0.4%	-6.7%	.
c1ccc([C@H]2CN3C(=N2)Sc2ccccc23)cc1	?	2.1%	?	0.477µM*	.
CC1=NN(C(N)=S)C(=O)C1N=Nc1ccc(F)cc1 (stereo unspecified)	23.1µM*	3.55µM*	2.51µM*	10.7µM*	.
CC(=O)c1cccc(CN2CCC(C(=O)Nc3cccc(-c4ccn[nH]4)c3)CC2)c1	-7.6%	-2.4%	7.4%	-2.0%	.
CCc1ccc(-c2cnc3ccccc3n2)cc1NC(=O)CNC(=O)c1ccccc1	3.66µM*	3.98µM*	3.55µM*	2.69µM*	.
Cc1ccc(NC(=O)CCc2c(C)nn(-c3ccc(N4CCCCC4)nn3)c2C)cc1C	11.8%[9.26 µM]	?	?	12µM*	.
O=C(N/N=C/c1ccccc1O)c1ccc2c(c1)OCO2	14.6µM*	-17.0%	?	2.69µM*	.
COc1ccc(NC(=O)c2oc3ccccc3c2NC(=O)C2CCCO2)cc1OC (stereo unspecified)	-0.2%	?	24.3%	?	?
O=C(NN=C1CCCC1)c1ccccc1O	0.2%	6.1%	-1.2%	?	.
N#Cc1ccc(NC(=O)COC(=O)c2cccnc2Cl)cc1	0.3%	.	.	.	.
CC(C)(C)c1cc(C(=O)N/N=C/c2ccc(-c3ccccc3[N+](=O)[O-])o2)n[nH]1	-3.3%	9.4%	18.1%	21.3µM*	.
CC(C)Cc1cc(C(=O)Nc2cccc(O)c2)no1	?	?	?	0.675µM*	.
Cc1c(/C=N/Nc2nc3ccccc3[nH]2)c2ccccc2n1C	?	?	?	10.7µM*	.
CC(C)c1nc(SCC(=O)NCC2CCCO2)c2c(=O)n(C)c(=O)n(C)c2n1 (stereo unspecified)	7.8%	-3.9%	0.1%	2.5%	.
CCOC(=O)SC1=N/C(=C\c2ccc(N(C)C)cc2)C(=O)S1	0.6%	-1.9%	-1.3%	9.53µM*	0.7%
CC(C)CNc1nc(Oc2ccc(=O)[nH]n2)nc(N2CCOCC2)n1	-0.1%	-1.2%	0.3%	-4.4%	-0.9%
SMILES	ELG1 genotoxic	Rab9 prom act	NPC1 prom act	FLuc modulator	SMN2 splice up
COc1ccccc1Nc1nc(N)nc(-c2cc3ccccc3o2)n1	?	26.7%	9.8%	?	?
Cn1cc(-c2nc3ccccc3[nH]2)c2ccccc21	6.1%	?	?	4.26µM*	22.4µM*
CCOc1ccc(CNC(=O)CCCn2ccc3cc(S(=O)(=O)N4CCCC4)ccc32)cc1	-12.2%	-8.5%	-1.2%	16.9µM*	.
O=C(Nc1ccc(F)cc1)NC1CCCCCCC1	?	?	3.55µM*	9.53µM*	.
CCOc1ccccc1OCCCOc1ccc(C)cc1Cl	5.5%	?	26.8%	10.7µM*	.
CC1=N/C(=C\c2ccc([N+](=O)[O-])cc2)C(=O)N1c1ccc(F)cc1F	-1.0%	-1.3%	-3.9%	7.57µM*	.
CC(C)Cc1cc(C(=O)NCc2ccco2)no1	?	3.98µM*	?	16.9µM*	.
Cc1ccc(-n2ncc3c(NC4CCCCCC4)ncnc32)cc1	.	.	.	0.953µM*	.
Cc1ccc2oc(-c3ccccc3)nc2c1	?	3.16µM*	1.12µM*	0.601µM*	?
COc1ccc(Cn2c(-c3ccc(OC)cc3)nc3ccccc32)cc1	-4.3%	-2.4%	-1.6%	?	-37.5%
COc1cc(C(=O)Nc2ccc3nc(N4CCN(C)CC4)cc(C)c3c2)cc(OC)c1OC	10.7%	-1.3%	5.3%	23.9µM*	.
c1ccc(Oc2cc(-c3ccccc3)ncn2)cc1	?	?	?	15.1µM*	?
Cc1noc(C)c1NC(=O)Nc1ccc2c(c1)CC(=O)N([C@@H](C)CO)C[C@@H](C)[C@@H](CN(C)C(=O)Nc1cccc3ccccc13)O2	-0.9%	.	.	.	.
O=C(/C=C/c1ccc(-c2ccc(F)cc2)o1)N1CCCC1	?	3.16µM*	2.82µM*	13.5µM*	.
CNS(=O)(=O)c1cc(-c2nnc(Nc3ccc(NC(C)=O)cc3)c3ccccc23)ccc1C	-4.6%	3.8%	-0.3%	?	.
Cc1c(CCC(=O)NCCCn2ccnc2)c(=O)oc2cc3oc4c(c3cc12)CCCC4	-1.0%	-2.1%	13.7%	?	.
CN(C)CCN(CC1CCCN(Cc2ccccc2F)C1)C(=O)c1ccc(Cl)cc1 (stereo unspecified)	0.2%	-1.2%	-0.6%	3.3%	.
CCc1c(C)c2nncn2[nH]c1=O	-4.1%	-4.3%	1.1%	0.9%	26.1%
O=C(CCC(=O)c1ccc(Oc2ccccc2)cc1)Nc1cccc(Cl)c1	1.0%	-1.3%	0.3%	0.7%	0.5%
O=C(O)c1cc(-c2ccc(/C=C3\NC(=O)N(c4ccccc4)C3=O)o2)ccc1Cl	4.0%	27.7%	20.1%	?	.
CN(CC(=O)NCCc1ccccc1)S(=O)(=O)c1ccc(Br)s1	-6.6%	-5.9%	1.4%	-1.4%	.
Cc1cccc(OCCCC(=O)Nc2nccs2)c1C	-1.5%	-10.4%	-1.0%	-0.7%	.
COCC(C)n1c(C)cc(C(=O)CSc2nnnn2-c2ccc(O)cc2)c1C (stereo unspecified)	2.7%	10.0%	5.6%	21.3µM*	0.5%
CCc1ccc(C(=O)c2cncc(Br)c2)cc1	.	.	.	16.9µM*	?
O=C(NC1CC1)c1ccc2c(Cl)c3c(nc2c1)CCCC3	0.0%	-5.3%	0.1%	13.5µM*	-19.4%
SMILES	ELG1 genotoxic	Rab9 prom act	NPC1 prom act	FLuc modulator	SMN2 splice up
Cc1cccc(N=C2NC(=O)/C(=C/c3cccn3C)S2)c1	15.6%	13.7%	9.8%	12µM*	.
Clc1ccccc1CN1CCN(/N=C/C=C/c2ccco2)CC1	7.5%	?	26.6%	23.9µM*	.
COc1cc(NC(=O)c2ccc(Cl)cc2)c(Cl)cc1NC(=O)c1cccnc1	-3.0%	0.0%	-6.6%	1.4%	.
CCn1nc2cc(C(=O)NCCc3cccs3)ccc2c1OC	?	1.12µM*	2.51µM*	6.75µM*	?
C/C(=N\NC(=O)c1ccncc1)c1cccc(NC(=O)c2ccc(C(C)(C)C)cc2)c1	-21.1%	2µM*	1.41µM*	0.12µM*	.
CCOc1ccc2nc(N3CCCC(C(=O)NCCCN4CC(C)CC(C)C4)C3)sc2c1 (stereo unspecified)	2.1%[9.26 µM]	0.891µM*	3.2%	?	.
COC(=O)c1ccc2c(=O)n(CCCCCC(=O)NCCNC(C)=O)c(=O)[nH]c2c1	0.0%	2.4%	-4.3%	-3.4%	7.3%

Assay outcomes (PubChem)
